Data as given in PubChem BioAssay (NCATS).
Values joined by “and” are separate entries in the source; they are usually repeats but may differ in a detail not shown here. Equal entries are not always repeated. Results filed as inconclusive are left out. Active and inactive are the calls of the source. Calls come from the whole dose curve; as a rule, active = well fitted curve in the direction sought with a large enough effect; inconclusive = small, poorly fitted or top-dose-only effect, or another doubt; inactive = no such curve, though single readings can be large; an effect the other way counts as inactive or inconclusive.

What was measured:
[1] = P-glycoprotein substrates identified in KB-8-5-11 adenocarcinoma cell line, qHTS therapeutic library screen (AID 1346987); note: nearly all actives have a fitted effect of over 65% in size
Method in brief: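 KB-8-5-11: colchicine-selected sub-line of KB-3-1 over-expressing P-gp; assay medium lacked colchicine. 72 h drug exposure at 37 degree C, CellTiter-Glo.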

[2] = qHTS of pediatric cancer cell lines to identify multiple opportunities for drug repurposing: Primary screen for TC32 cells (AID 1347089); note: nearly all actives have a fitted effect of over 60% in size
Method in brief: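 In the primary qHTS, MIPE compounds were tested at 11 concentrations (0.78 nM to 46 µM) and NPC compounds at 8 (0.59 nM to 46 µM) on TC32 cells for 48 h. CellTiter-Glo luminescence gave viability.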

[3] = qHTS of pediatric cancer cell lines to identify multiple opportunities for drug repurposing: Primary screen for DAOY cells (AID 1347090); note: nearly all actives have a fitted effect of over 55% in size
Method in brief: (§1)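 Eight- or eleven-point concentration series, 48 h treatment at 37 degrees C in growth media; readout CellTiter-Glo luminescence. Potency and efficacy were taken from the concentration-response curves.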

[4] = qHTS of pediatric cancer cell lines to identify multiple opportunities for drug repurposing: Primary screen for A673 cells (AID 1347092); note: nearly all actives have a fitted effect of over 45% in size
Method in brief: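 48 h compound exposure, A673, 500-1,000 cells/well, 37 degrees C/5% CO2. MIPE: 11-point, 0.78 nM-46 µM; NPC: 8-point, 0.59 nM-46 µM (final). Readout CellTiter-Glo luminescence after 15 min RT.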

[5] = qHTS of pediatric cancer cell lines to identify multiple opportunities for drug repurposing: Primary screen for SK-N-MC cells (AID 1347093)
Method in brief: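 Metabolically active cells were quantified by ATP-dependent luminescence (CellTiter-Glo, 15 min at room temperature) following 48 h treatment. Cells had been plated at 500-1,000 per well and settled for 5 h beforehand.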

[6] = qHTS of pediatric cancer cell lines to identify multiple opportunities for drug repurposing: Primary screen for BT-37 cells (AID 1347094)
Method in brief: (§2)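 Primary screen of approved and investigational compounds on cells in growth media at 37 degrees C, 5% CO2. MIPE set at 11-point and NPC set at 8-point dilutions; viability scored by ATP-based luminescence at 48 hours.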

[7] = qHTS of pediatric cancer cell lines to identify multiple opportunities for drug repurposing: Primary screen for NB-EBc1 cells (AID 1347095)
Method in brief: as §2

[8] = qHTS of pediatric cancer cell lines to identify multiple opportunities for drug repurposing: Primary screen for U-2 OS cells (AID 1347096); note: nearly all actives have a fitted effect of over 50% in size
Method in brief: (§3)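 Cells (500-1,000/well) in growth media were settled 5 h at 37 degrees C, then given compounds for 48 h. Viability was read as CellTiter-Glo luminescence. Primary runs used MIPE at 11 points (0.78 nM-46 µM) and NPC at 8 points (0.59 nM-46 µM); follow-ups used 11 points.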

[9] = qHTS of pediatric cancer cell lines to identify multiple opportunities for drug repurposing: Primary screen for Saos-2 cells (AID 1347097); note: nearly all actives have a fitted effect of over 40% in size
Method in brief: as §2

[10] = qHTS of pediatric cancer cell lines to identify multiple opportunities for drug repurposing: Primary screen for SK-N-SH cells (AID 1347098); note: nearly all actives have a fitted effect of over 65% in size
Method in brief: (§4)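 Cells (500-1,000/well) rested 5 h, then received compounds for 48 h; metabolically active cells were measured by CellTiter-Glo luminescence. Final concentrations spanned up to 46 µM (MIPE, 11-point) or 0.59 nM-46 µM (NPC, 8-point) in primary screens, 11-point in follow-ups.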

[11] = qHTS of pediatric cancer cell lines to identify multiple opportunities for drug repurposing: Primary screen for NB1643 cells (AID 1347099); note: nearly all actives have a fitted effect of over 50% in size
Method in brief: as §2

[12] = qHTS of pediatric cancer cell lines to identify multiple opportunities for drug repurposing: Primary screen for LAN-5 cells (AID 1347100)
Method in brief: as §3

[13] = qHTS of pediatric cancer cell lines to identify multiple opportunities for drug repurposing: Primary screen for BT-12 cells (AID 1347101); note: nearly all actives have a fitted effect of over 25% in size
Method in brief: as §4

[14] = qHTS of pediatric cancer cell lines to identify multiple opportunities for drug repurposing: Primary screen for Rh18 cells (AID 1347102); note: nearly all actives have a fitted effect of over 65% in size
Method in brief: as §3

[15] = qHTS of pediatric cancer cell lines to identify multiple opportunities for drug repurposing: Primary screen for SJ-GBM2 cells (AID 1347091)
Method in brief: as §1

[16] = NS1 protein of Zika virus - qHTS assay to identify small molecule inhibitors in human HEK 293 cells (AID 1347053); note: nearly all actives have a fitted effect of over 55% in size
Method in brief: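 Inhibition of NS1 expression was scored in HEK 293 cells given compound 1 h ahead of MR766 virus (MOI = 0.5). Following 24 h at 37 C, two anti-NS1 antibodies generated a TR-FRET signal, scaled between uninfected and infected controls.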

Measured: Potency
Potency is the fitted concentration of half-maximal effect.

CCS(=O)(=O)Nc1ccc2[nH]c(O)c(C(=Nc3ccc(CN4CCCCC4)cc3)c3ccccc3)c2c1
active: [2] 0.131 µM | [3] 7.43 µM | [4] 0.59 µM | [5] 0.118 µM | [6] 27.3 µM | [7] 0.187 µM | [8] 5.9 µM | [9] 0.662 µM | [10] 1.21 µM | [11] 0.118 µM | [12] 0.0372 µM | [13] 21.7 µM | [14] 4.18 µM
inactive: [1]

O=C(O)C=Cc1ccc(Cn2ccnc2)cc1
inactive: [1] | [2] | [15] | [4] | [5] | [6] | [7] | [8] | [9] | [10] | [11] | [12] | [13] | [14]

C#C[C@]1(O)CC[C@@H]2[C@@H]3CCc4cc(O)ccc4[C@H]3CC[C@@]21C
inactive: [2]
active: [1] 11800 nM | [3] 14.8 µM | [15] 18.7 µM | [4] 14.8 µM | [5] 11.8 µM | [7] 13.2 µM | [9] 18.7 µM | [10] 24.1 µM | [11] 20.9 µM

COc1ccc(C=Cc2cc(OC)c(OC)c(OC)c2)cc1NC(=O)[C@H](N)CO
inactive: [10] | [14]
active: [1] 5.9 nM | [2] 0.0415 µM | [3] 0.0093 µM | [15] 0.001 µM | [4] 0.0093 µM | [5] 0.0118 µM | [7] 0.001 µM | [9] 0.0105 µM | [12] 0.0132 µM | [13] 0.0086 µM

N#CNC(=NCCCCCCOc1ccc(Cl)cc1)Nc1ccncc1
active: [1] 4.2 nM | [2] 0.0033 µM | [3] 14.8 µM | [15] 0.001 µM | [4] 0.0023 µM | [5] 0.0033 µM | [7] 0.001 µM | [8] 0.0187 µM | [10] 0.0607 µM | [11] 0.0074 µM | [12] 0.001 µM | [13] 0.544 µM | [14] 0.0187 µM

CC(=O)O[C@@]12CO[C@H]1C[C@H](O)[C@@]1(C)C(=O)[C@H](O)C3=C(C)[C@@H](OC(=O)C(O)[C@@H](NC(=O)OC(C)(C)C)c4ccccc4)C[C@@](O)([C@@H](OC(=O)c4ccccc4)[C@@H]21)C3(C)C (some centres not stated)
active: [1] 16.6 nM | [2] 0.0001 µM | [3] 0.001 µM | [15] 23.5 µM | [5] 0.001 µM
inactive: [8] | [10] | [14]

COC(=O)[C@@H]1[C@H]2C[C@@H]3c4[nH]c5ccccc5c4CCN3C[C@@H]2CC[C@@H]1O
active: [5] 2.96 µM
inactive: [1] | [2] | [3] | [15] | [7] | [8] | [9] | [10] | [12] | [13] | [14]

Cc1ccc2nc(NCCN)c3ncc(C)n3c2c1
active: [1] 4.18 µM and 6.51 µM | [2] 23.4 µM | [3] 14.8 µM | [15] 11.8 µM | [4] 1.87 µM | [5] 1.66 µM | [6] 24.3 µM | [7] 7.43 µM | [10] 6.81 µM | [11] 5.9 µM | [13] 34.3 µM

C=CCNC1=C2C[C@@H](C)C[C@H](OC)[C@@H](O)[C@@H](C)C=C(C)[C@H](OC(N)=O)[C@@H](OC)C=CC=C(C)C(=O)NC(=CC1=O)C2=O
active: [1] 3720 nM | [2] 1.17 µM | [3] 2.96 µM | [15] 0.59 µM | [4] 1.48 µM | [5] 1.66 µM | [6] 0.193 µM | [7] 1.48 µM | [9] 1.66 µM | [10] 2.41 µM | [11] 1.48 µM | [12] 2.09 µM | [13] 19.3 µM | [14] 0.833 µM

C=CC(=O)Nc1cc(NC(=O)c2ccc(C)c(NC(=O)c3ccno3)c2)cc(C(F)(F)F)c1
inactive: [1]
active: [4] 14.8 µM | [5] 10.5 µM | [6] 27.3 µM | [9] 18.7 µM | [10] 24.1 µM | [11] 18.7 µM | [12] 16.6 µM

CC(C)[C@H](CO)Nc1nc(Nc2cccc(Cl)c2)c2ncn(C(C)C)c2n1
active: [1] 10.5 µM and 20.6 µM | [3] 18.7 µM | [15] 16.6 µM | [4] 14.8 µM | [5] 1.32 µM | [6] 21.7 µM | [7] 18.7 µM | [9] 9.35 µM | [10] 21.5 µM | [11] 2.96 µM | [12] 11.8 µM | [13] 21.7 µM

Oc1cc(-c2nc(-c3ccccc3)[nH]c2-c2ccncc2)ccc1Cl
active: [16] 37.2 µM | [3] 5.9 µM | [15] 4.69 µM | [4] 1.48 µM | [5] 0.662 µM | [6] 3.85 µM | [9] 11.8 µM | [10] 19.2 µM | [11] 18.7 µM | [12] 16.6 µM | [13] 6.11 µM | [14] 13.2 µM
inactive: [2]

N#Cc1ccc(COC[C@H]2O[C@@H](n3c(NCc4ccc(Cl)c(Cl)c4)nc4c(N)ncnc43)[C@@H](O)[C@@H]2O)cc1
active: [4] 7.43 µM | [5] 20.9 µM | [10] 19.2 µM | [11] 18.7 µM | [12] 16.6 µM
inactive: [1] | [8] | [9]

COc1cc(C[C@@H](CO)[C@H](CO)Cc2ccc(O)c(OC)c2)ccc1O
active: [3] 0.469 µM | [4] 0.187 µM | [5] 0.209 µM | [6] 3.85 µM | [9] 5.9 µM | [10] 1.71 µM | [11] 0.59 µM | [12] 2.35 µM | [13] 10.9 µM | [14] 4.18 µM
inactive: [1]

c1cc(N[C@@H]2CCNC2)nc(-c2cnc3ccc(-c4cn[nH]c4)cn23)c1
inactive: [1] | [7] | [8]
active: [15] 16.6 µM | [4] 2.96 µM | [5] 4.69 µM | [6] 19.3 µM | [9] 18.7 µM | [10] 24.1 µM | [12] 11.8 µM | [13] 17.2 µM | [14] 20.9 µM
